Results filed as inconclusive are left out. Activity calls are given as the source filed them. Calls come from the whole dose curve; as a rule, active = well fitted curve in the direction sought with a large enough effect in the repeat runs; inconclusive = weak or mixed curves; inactive = no such curve, though single readings can be large; an effect the other way counts as inactive or inconclusive.
How the values were obtained:
[1] = qHTS RealTime-Glo MT Cell Viability Assay in HEK293 cells - 16 hour (AID 1224872); note: nearly all actives have a fitted effect of over 50% in size; note: potency is the fitted concentration of half-maximal effect
Outline: (§1)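 Nonlytic real-time viability readout: viable cells convert prosubstrate to NanoLuc substrate, giving luminescence proportional to live cell number. HEK293, 600 cells/well, compound added after 5 h, continuous culture at 37 C.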

[2] = qHTS RealTime-Glo MT Cell Viability Assay in HEK293 cells - 40 hour (AID 1224874); conditions: RealTime-Glo luminescence; max response: stronger effect = lower value; note: nearly all actives have a fitted effect of over 50% in size; note: potency is the fitted concentration of half-maximal effect
Outline: (§2)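 Viable HEK293 cells reduce a cell-permeant prosubstrate; the product diffuses out and is consumed by NanoLuc in the medium to give light. Compounds went in after a 5 h incubation and plates were read over the treatment course.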

[3] = A CellTox Green Cytotoxicity Assay to monitor cytotoxicity in HEK293 cells - 24 hour (AID 1224875); note: series mostly up to about 77 µM; nearly all actives have a fitted effect of over 45% in size
Outline: (§3)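 Fluorescence intensity, read at 0, 8, 16, 24, 32 and 40 h of compound treatment, reflected dye binding to DNA of dead HEK293 cells; compounds (23 nL, DMSO) were added 5 h after plating cells with reagent.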

[4] = A CellTox Green Cytotoxicity Assay to monitor cytotoxicity in HepG2 cells - 16 hour (AID 1224876); note: nearly all actives have a fitted effect of over 45% in size
Outline: (§4)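 Using 1536-well format, dye-containing HepG2 suspension was seeded, allowed 5 h at 37 C/5% CO2, dosed by pintool with compounds, positive and negative controls, and imaged for fluorescence across 40 h.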

[5] = A CellTox Green Cytotoxicity Assay to monitor cytotoxicity in HepG2 cells - 24 hour (AID 1224878); note: nearly all actives have a fitted effect of over 45% in size
Outline: as §4

[6] = qHTS RealTime-Glo MT Cell Viability Assay in HEK293 cells - 0 hour (AID 1224880); note: nearly all actives have a fitted effect of over 45% in size; note: potency is the fitted concentration of half-maximal effect
Outline: as §2

[7] = A CellTox Green Cytotoxicity Assay to monitor cytotoxicity in HepG2 cells - 0 hour (AID 1224882); note: nearly all actives have a fitted effect of over 35% in size
Outline: as §4

[8] = A CellTox Green Cytotoxicity Assay to monitor cytotoxicity in HEK293 cells - 8 hour (AID 1224884); note: nearly all actives have a fitted effect of over 35% in size
Outline: as §3

[9] = qHTS RealTime-Glo MT Cell Viability Assay in HEK293 cells - 24 hour (AID 1224886); note: nearly all actives have a fitted effect of over 50% in size; note: potency is the fitted concentration of half-maximal effect
Outline: as §1

[10] = A CellTox Green Cytotoxicity Assay to monitor cytotoxicity in HEK293 cells - 16 hour (AID 1224888); note: nearly all actives have a fitted effect of over 35% in size
Outline: as §3

[11] = qHTS RealTime-Glo MT Cell Viability Assay in HepG2 cells - 0 hour (AID 1224889); note: nearly all actives have a fitted effect of over 50% in size
Outline: (§5)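 Luminescence read-out: viable HepG2 cells reduce a prosubstrate to a NanoLuc substrate, giving a signal proportional to live cell number. Reads taken at 0, 8, 16, 24, 32 and 40 h of compound exposure at 37 C.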

[12] = A CellTox Green Cytotoxicity Assay to monitor cytotoxicity in HepG2 cells - 8 hour (AID 1224890); note: nearly all actives have a fitted effect of over 45% in size
Outline: as §4

[13] = qHTS RealTime-Glo MT Cell Viability Assay in HepG2 cells - 8 hour (AID 1224873); note: nearly all actives have a fitted effect of over 55% in size
Outline: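 HepG2 cells mixed with RealTime-Glo MT reagents (NanoLuc plus cell-permeant prosubstrate) were seeded at 600 cells/well, incubated 5 h at 37 C/5% CO2, then pinned with compounds in DMSO; nonlytic luminescence tracked viability during 40 h treatment.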

[14] = qHTS RealTime-Glo MT Cell Viability Assay in HepG2 cells - 32 hour (AID 1224877); note: nearly all actives have a fitted effect of over 55% in size; note: potency is the fitted concentration of half-maximal effect
Outline: as §5

[15] = A CellTox Green Cytotoxicity Assay to monitor cytotoxicity in HepG2 cells - 40 hour (AID 1224879); note: nearly all actives have a fitted effect of over 40% in size; note: potency is the fitted concentration of half-maximal effect
Outline: as §4

[16] = A CellTox Green Cytotoxicity Assay to monitor cytotoxicity in HepG2 cells - 32 hour (AID 1224883); note: nearly all actives have a fitted effect of over 50% in size; note: potency is the fitted concentration of half-maximal effect
Outline: as §4

[17] = qHTS RealTime-Glo MT Cell Viability Assay in HepG2 cells - 16 hour (AID 1224885); note: nearly all actives have a fitted effect of over 50% in size; note: potency is the fitted concentration of half-maximal effect
Outline: as §5

[18] = A CellTox Green Cytotoxicity Assay to monitor cytotoxicity in HEK293 cells - 32 hour (AID 1224881); note: nearly all actives have a fitted effect of over 40% in size
Outline: as §3

[19] = qHTS RealTime-Glo MT Cell Viability Assay in HEK293 cells - 8 hour (AID 1224887); note: nearly all actives have a fitted effect of over 50% in size; note: potency is the fitted concentration of half-maximal effect
Outline: as §2
% is set by controls: 0 for no effect and ±100 for the full control effect.

CC1(CN2CCC(n3c(=O)[nH]c4ccccc43)CC2)OCc2ccccc2-n2cccc21 (stereo not drawn)
inactive: Potency [3] | Potency [4] | Potency [5] | Potency [6] | Potency [7] | Potency [8] | Potency [10] | Potency [11] | Potency [12]
active: Potency [1] 10.7 µM | Potency [2] 19 µM | Potency [9] 19 µM

CCCC(C(=O)OCCN(CC)CC)(c1ccccc1)c1ccccc1
active: Potency [2] 21.3 µM | Potency [9] 21.3 µM
inactive: Potency [13] | Potency [14] | Potency [6] | Potency [7] | Potency [8] | Potency [10] | Potency [11] | Potency [12]

Brc1cc2ccccc2c2ccccc12
inactive: Potency [3] | Potency [4] | Potency [14] | Potency [5] | Potency [6] | Potency [7] | Potency [16] | Potency [8] | Potency [17] | Potency [10] | Potency [12]
active: Potency [15] 39.2 µM

O=C1C(=O)c2ccccc2C(O)=C1C1CCC(c2ccc(Cl)cc2)CC1 (stereo not drawn)
inactive: Potency [1] | Potency [13] | Potency [3] | Potency [4] | Potency [14] | Potency [5] | Potency [18] | Potency [7] | Potency [16] | Potency [8] | Potency [17] | Potency [9] | Potency [19] | Potency [10] | Potency [12]
active: Potency [6] 7.56 µM

C[C@H]1C[C@H](O)c2ccsc2S1(=O)=O
inactive: Potency [13] | max response [2] 2.25% | Potency [3] | Potency [4] | Potency [14] | Potency [5] | Potency [15] | Potency [6] | Potency [18] | Potency [7] | Potency [16] | Potency [8] | Potency [17] | Potency [9] | Potency [19] | Potency [10] | Potency [11] | Potency [12]

CCCCCCCC/C=C\CCCCCCCCCCCC(=O)O
inactive: Potency [13] | Potency [3] | Potency [4] | Potency [14] | Potency [5] | Potency [15] | Potency [6] | Potency [18] | Potency [7] | Potency [16] | Potency [8] | Potency [17] | Potency [9] | Potency [19] | Potency [10]

CN1C[C@H](C(=O)N[C@]2(C)O[C@@]3(O)[C@@H]4CCCN4C(=O)[C@H](Cc4ccccc4)N3C2=O)C[C@@H]2c3cccc4[nH]cc(c34)C[C@H]21
active: Potency [1] 23.9 µM | Potency [2] 12 µM | Potency [9] 21.3 µM | Potency [19] 23.9 µM
inactive: Potency [6] | Potency [7] | Potency [8] | Potency [10] | Potency [11] | Potency [12]

CC(=O)N/N=C/c1ccc([N+](=O)[O-])o1
inactive: Potency [13] | max response [2] 8% | Potency [3] | Potency [4] | Potency [14] | Potency [5] | Potency [6] | Potency [18] | Potency [16] | Potency [8] | Potency [17] | Potency [19] | Potency [10] | Potency [11] | Potency [12]

c1csc(SSc2cccs2)c1
active: Potency [15] 54.9 µM
inactive: Potency [3] | Potency [4] | Potency [6] | Potency [7] | Potency [8] | Potency [10] | Potency [11] | Potency [12]

CC(=O)NC1(c2cccc(F)c2)CCN(CC[C@@]2(c3ccc(Cl)c(Cl)c3)CN(c3ccccc3)C(=O)CO2)CC1
active: Potency [1] 17.4 µM | Potency [2] 17.4 µM | Potency [14] 43.8 µM | Potency [15] 43.8 µM | Potency [16] 43.8 µM | Potency [17] 43.8 µM | Potency [9] 17.4 µM | Potency [19] 31 µM
inactive: Potency [6] | Potency [7] | Potency [8] | Potency [10] | Potency [11] | Potency [12]

NC1[C@H]2CN(c3nc4c(cc3F)c(=O)c(C(=O)O)cn4-c3ccc(F)cc3F)C[C@@H]12 (stereo partly drawn)
inactive: max response [2] -27.4% | Potency [4] | Potency [14] | Potency [5] | Potency [15] | Potency [6] | Potency [18] | Potency [7] | Potency [16] | Potency [17] | Potency [9] | Potency [19] | Potency [11] | Potency [12]

Oc1cccc(O)c1O
inactive: Potency [13] | max response [2] 1.23% | Potency [3] | Potency [4] | Potency [14] | Potency [5] | Potency [15] | Potency [6] | Potency [18] | Potency [16] | Potency [8] | Potency [17] | Potency [9] | Potency [19] | Potency [10] | Potency [11]

CC(=O)Oc1ccc([N+](=O)[O-])cc1CCl
active: Potency [1] 6.16 µM | Potency [2] 3.47 µM | Potency [9] 4.36 µM
inactive: Potency [3] | Potency [4] | Potency [14] | Potency [5] | Potency [15] | Potency [6] | Potency [18] | Potency [7] | Potency [16] | Potency [8] | Potency [17] | Potency [10] | Potency [11] | Potency [12]

O=C=Nc1cccc(C(F)(F)F)c1
inactive: Potency [1] | Potency [13] | Potency [4] | Potency [14] | Potency [5] | Potency [15] | Potency [6] | Potency [7] | Potency [16] | Potency [8] | Potency [17] | Potency [19] | Potency [12]

O=C1NCCN1CCO
inactive: Potency [13] | max response [2] 15.9% | Potency [4] | Potency [14] | Potency [5] | Potency [15] | Potency [6] | Potency [18] | Potency [7] | Potency [16] | Potency [8] | Potency [17] | Potency [9] | Potency [19] | Potency [10] | Potency [11] | Potency [12]

CC(CC1c2ccccc2CCc2ccccc21)CN(C)C (stereo not drawn)
inactive: Potency [1] | Potency [13] | Potency [3] | Potency [4] | Potency [14] | Potency [6] | Potency [18] | Potency [7] | Potency [8] | Potency [17] | Potency [9] | Potency [19] | Potency [10] | Potency [11] | Potency [12]

— PubChem BioAssay (Tox21)
